Molecules are shown by their SMILES. Results filed as inconclusive are left out. The source made the active and inactive calls. Unless noted, calls follow the shape of the dose curve; as a rule, active = well fitted curve in the direction sought with a large enough effect; inconclusive = small, poorly fitted or top-dose-only effect, or another doubt; inactive = no such curve, though single readings can be large; an effect the other way counts as inactive or inconclusive.

Experiment [1] can be described thus: qHTS for Inhibitors of Plasmodium falciparum (DD2) proliferation (AID 504314).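 Also: parasite DNA measured by SYBR Green fluorescence after red cell lysis.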 The procedure, abridged:
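Normalization used 0.29 uM artemisinin as full inhibition and DMSO as baseline. Parasitized erythrocytes were exposed to compounds for 72 h (37C, 5% CO2), then lysed with saponin/Triton buffer containing SYBR Green I.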

The nature of experiment [2]: qHTS for Inhibitors of Plasmodium falciparum (GB4) proliferation (AID 504315). Also: nearly all actives have a fitted effect of over 50% in size. The method in brief:
(§1)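 Parasite growth measured as SYBR Green DNA fluorescence (ex 485, em 535 nm) after overnight lysis following 72 h culture at 37 °C, 0.3% parasitemia, 2.5% hematocrit. Values normalized against DMSO and 0.29 uM artemisinin controls, with plate-stack correction.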

Experiment [3] is described as follows: qHTS for Inhibitors of Plasmodium falciparum (7G8) proliferation (AID 504316). Also: series mostly up to about 6.7 µM; nearly all actives have a fitted effect of over 65% in size. The procedure, abridged: as §1
A short description of experiment [4]: qHTS for Inhibitors of Plasmodium falciparum (HB3) proliferation (AID 504318). Also: nearly all actives have a fitted effect of over 60% in size. The procedure, abridged:
as §1

A short description of experiment [5]: qHTS for Inhibitors of Plasmodium falciparum (CP250) proliferation (AID 504320). The method in brief:
as §1

Experiment [6] concerns the target Atrial natriuretic peptide receptor 1 (Homo sapiens) (UniProt P16066). Put plainly: Natriuretic polypeptide receptor (hNpr1) antagonism - Pilot CMLD screen (AID 1347052; calls by dose curve;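 also: cGMP level read as GloSensor luciferase luminescence after agonist stimulation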; also: potency is read from the fitted curve at half-maximal effect).

Chain of Atrial natriuretic peptide receptor 1 (Homo sapiens) (P16066 whole entry, looked up): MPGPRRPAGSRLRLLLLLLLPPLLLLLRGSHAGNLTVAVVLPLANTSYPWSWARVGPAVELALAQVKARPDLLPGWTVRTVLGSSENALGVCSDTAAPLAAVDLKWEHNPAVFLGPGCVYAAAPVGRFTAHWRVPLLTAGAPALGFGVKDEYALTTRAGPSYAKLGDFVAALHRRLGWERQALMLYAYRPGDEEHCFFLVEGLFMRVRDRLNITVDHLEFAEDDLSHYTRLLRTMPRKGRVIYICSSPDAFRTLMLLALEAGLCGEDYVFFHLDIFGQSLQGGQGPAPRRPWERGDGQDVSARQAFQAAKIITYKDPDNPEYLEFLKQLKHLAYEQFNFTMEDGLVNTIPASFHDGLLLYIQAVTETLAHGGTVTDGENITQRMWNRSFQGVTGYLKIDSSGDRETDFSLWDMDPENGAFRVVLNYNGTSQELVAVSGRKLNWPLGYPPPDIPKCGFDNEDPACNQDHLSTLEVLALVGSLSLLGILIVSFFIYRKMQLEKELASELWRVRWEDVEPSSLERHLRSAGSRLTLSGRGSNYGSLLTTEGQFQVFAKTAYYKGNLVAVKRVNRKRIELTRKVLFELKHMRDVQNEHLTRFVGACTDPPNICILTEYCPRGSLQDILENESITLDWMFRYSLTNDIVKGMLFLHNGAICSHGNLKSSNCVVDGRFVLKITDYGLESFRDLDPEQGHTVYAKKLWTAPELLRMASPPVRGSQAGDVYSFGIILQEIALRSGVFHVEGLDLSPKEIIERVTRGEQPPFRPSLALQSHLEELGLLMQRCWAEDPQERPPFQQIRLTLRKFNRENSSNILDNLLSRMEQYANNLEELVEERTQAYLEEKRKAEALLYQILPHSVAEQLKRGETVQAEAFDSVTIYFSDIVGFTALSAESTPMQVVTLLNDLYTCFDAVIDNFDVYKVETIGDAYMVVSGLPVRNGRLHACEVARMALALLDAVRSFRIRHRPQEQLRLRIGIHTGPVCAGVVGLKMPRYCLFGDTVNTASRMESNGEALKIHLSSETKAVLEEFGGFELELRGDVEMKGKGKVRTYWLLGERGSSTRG

`C#CCCCON=C1C[C@@H](O)[C@H](O)[C@H]2[C@@H]3C(=O)N(C[C@@H]4CCCO4)C(=O)[C@@H]3CC[C@@H]12`: the Potency result in experiment [1], in experiment [2], in experiment [3], in experiment [4], in experiment [5] and in experiment [6] was “inactive” in each case.
As for `CC1(O)C(=O)C=C2C=C(c3ccc(C#N)cc3)OC=C2C1=O` (configuration not stated), the Potency result in experiment [1], in experiment [2], in experiment [3], in experiment [4], in experiment [5] and in experiment [6] was “inactive” throughout.
On to `COC(=O)N[C@@H](c1cccc(F)c1)[C@]1(C(=O)OC)CCCC1=O`, for which the Potency result in experiment [1], in experiment [2], in experiment [3], in experiment [4], in experiment [5] and in experiment [6] was “inactive” in each case.
On to `COCCN1C(=O)N[C@@H](CCc2ccccc2)[C@@H](C(=O)OC)[C@H]1C`, for which the Potency result in experiment [1], in experiment [2], in experiment [3], in experiment [4], in experiment [5] and in experiment [6] was “inactive” in each case.
Regarding `C=C(C)CCN1C(=O)NC(c2ccccc2)C(C(C)=O)=C1C` (configuration not stated), the Potency result in experiment [1], in experiment [2], in experiment [3], in experiment [4], in experiment [5] and in experiment [6] was “inactive” in each case.
`COC(=O)C1=C(C)N(CC2CC2)C(=NCCc2cccnc2)NC1c1ccccc1` (configuration not stated): the Potency entry in experiment [1], in experiment [2], in experiment [3], in experiment [4], in experiment [5] and in experiment [6] was “inactive” throughout.
In the case of `CC(C)=CCCC(C)=CCON=C1C[C@@H](O)[C@@H](O)[C@@H]2[C@H]3C(=O)N(C[C@@H]4CCCO4)C(=O)[C@@H]3CC[C@H]12`, the Potency result in experiment [1], in experiment [2], in experiment [3], in experiment [4], in experiment [5] and in experiment [6] was “inactive” each time.
For the compound `C=CCOC(=O)N[C@H](C(C(=O)OC)=C(C)NCc1ccccc1)c1cccc(OC)c1`, the Potency result in experiment [1], in experiment [2], in experiment [3], in experiment [4], in experiment [5] and in experiment [6] was “inactive” throughout.
Turning to `CCOC(=O)NN=C1C[C@@H](O)[C@@H](O)[C@@H]2[C@H]3C(=O)N(Cc4ccccc4)C(=O)[C@@H]3CC[C@@H]12`, the Potency result in experiment [1], in experiment [2], in experiment [3], in experiment [4], in experiment [5] and in experiment [6] was “inactive” in each case.
For the compound `COCCN1C(=O)NC(CCc2ccccc2)C(C(C)=O)=C1C` (configuration not stated), the Potency result in experiment [1], in experiment [2], in experiment [3], in experiment [4], in experiment [5] and in experiment [6] was “inactive” in each case.
Take `COc1cccc([C@H]2Oc3ccc(OC)cc3C(=NOC[C@@H](O)COCc3ccco3)[C@H]2O)c1`: the Potency entry in experiment [1], in experiment [2], in experiment [3], in experiment [4], in experiment [5] and in experiment [6] was “inactive” throughout.
As to `COc1cccc2c1[C@H](C=Cc1ccccc1)[C@@H]([C@H](O)CO)OC2`, the Potency result in experiment [1], in experiment [2], in experiment [3], in experiment [4], in experiment [5] and in experiment [6] was “inactive” each time.
`CC(=O)OC[C@H]1O[C@H](CC=NOC[C@@H](O)COCc2ccco2)C=C[C@H]1OC(C)=O`: the Potency entry in experiment [1], in experiment [2], in experiment [3], in experiment [4], in experiment [5] and in experiment [6] was “inactive” in each case.
For the compound `C=CCCCN1C=C(C(C)=O)C(c2ccccc2)NC1=O` (configuration not stated), the Potency result in experiment [1], in experiment [2], in experiment [3], in experiment [4], in experiment [5] and in experiment [6] was “inactive” in each case.
Regarding `COC(=O)N[C@H](C(C(=O)OC)=C(C)NCc1ccccc1)c1cccs1`, the Potency result in experiment [1], in experiment [2], in experiment [3], in experiment [4], in experiment [5] and in experiment [6] was “inactive” throughout.
With `COC(=O)N[C@@H](c1cccc(C)c1)[C@]1(C(=O)OC)CCCC1=O`, the Potency entry in experiment [1], in experiment [2], in experiment [3], in experiment [4], in experiment [5] and in experiment [6] was “inactive” throughout.
Turning to `O=C(C=Cc1cccc([N+](=O)[O-])c1)c1ccccc1`, the Potency result in experiment [1], in experiment [2], in experiment [3], in experiment [4] and in experiment [5] was “inactive” throughout. Also, the Potency in experiment [6] was 2990 nM (active).
For the compound `CC1(OC(=O)C2CCCC2)C(=O)C=C2C=C(c3ccc(C#N)cc3)OC=C2C1=O` (configuration not stated), the Potency result in experiment [1], in experiment [2], in experiment [3], in experiment [4], in experiment [5] and in experiment [6] was “inactive” in each case.
Turning to `CC(=O)OC[C@H]1O[C@H](C#Cc2ccc(F)cc2F)C=C[C@H]1OC(C)=O`, the Potency entry in experiment [1], in experiment [2], in experiment [3], in experiment [4], in experiment [5] and in experiment [6] was “inactive” in each case.
As for `COc1cc(O)c(C(=O)C=Cc2ccc3c(c2)OCO3)c(OC)c1`, the Potency result in experiment [1], in experiment [2], in experiment [3], in experiment [4], in experiment [5] and in experiment [6] was “inactive” throughout.
On to `CC=COC(=O)N[C@@H](c1ccccc1)[C@]1(C(C)=O)CCCC1=O`, for which the Potency entry in experiment [1], in experiment [2], in experiment [3], in experiment [4], in experiment [5] and in experiment [6] was “inactive” each time.
As for `CC1=CC[C@@H](C)O[C@@]2(C1)C(=O)N(Cc1ccc(Br)cc1)c1ccccc12`, the Potency result in experiment [1], in experiment [2], in experiment [3], in experiment [4], in experiment [5] and in experiment [6] was “inactive” throughout.
Regarding `COC(=O)C1(C(=O)OC)Cc2conc2[C@@H]1c1ccccc1`, the Potency result in experiment [1], in experiment [2], in experiment [3], in experiment [4], in experiment [5] and in experiment [6] was “inactive” each time.
Take `C=C[C@H](C)[C@](C)(O)c1ccccc1`: the Potency result in experiment [1], in experiment [2], in experiment [3], in experiment [4], in experiment [5] and in experiment [6] was “inactive” throughout.
In the case of `C#CCNC(=O)[C@H]1C=C(OC)C(=O)C[C@H](c2ccccc2)[C@H]1C`, the Potency result in experiment [1], in experiment [2], in experiment [3], in experiment [4], in experiment [5] and in experiment [6] was “inactive” each time.
On to `COC(=O)CC=C[C@@H](C)[C@H](OC)c1c(Br)ccc2c1OCO2`, for which the Potency entry in experiment [1], in experiment [2], in experiment [3], in experiment [4], in experiment [5] and in experiment [6] was “inactive” in each case.
In the case of `CCOC(=O)NN=Cc1ccccc1-c1cc(OC)ccc1OC`, the Potency result in experiment [1], in experiment [2], in experiment [3], in experiment [4], in experiment [5] and in experiment [6] was “inactive” in each case.
